The values below come from PubChem BioAssay (Tox21).

The structures appear in SMILES notation. Records with an inconclusive call do not appear. Values without a mark were called inactive. Activity calls are given as the source filed them. Unless noted, calls follow the shape of the dose curve; as a rule, active = well fitted curve in the direction sought with a large enough effect in the repeat runs; inconclusive = weak or mixed curves; inactive = no such curve, though single readings can be large; an effect the other way counts as inactive or inconclusive.

Assay [1] is described as follows: qHTS assay to identify small molecule agonists of the AP-1 signaling pathway - cell viability counter screen (AID 1159525; calls by dose curve; also: nearly all actives have a fitted effect of over 55% in size; also: potency is read from the fitted curve at half-maximal effect). In short, it runs like this:
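ME-180 AP-1-bla, 2500 cells/well, Opti-MEM + 0.5% dialyzed FBS; overnight 37 °C; cpd 15-pt titration, 5 h 37 °C; CellTiter-Glo 30 min RT; luminescence read; normalised to TOAB and DMSO controls.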

Assay [2] can be described thus: qHTS assay to identify small molecule agonists of the AP-1 signaling pathway (AID 1159526; calls by dose curve; also: % is scaled to controls: 0 for no effect and ±100 for the full control effect).
Assay [3] is described as follows: qHTS assay to identify small molecule agonists of the RXR signaling pathway - cell viability counter screen (AID 1159529). Also: nearly all actives have a fitted effect of over 50% in size. Also: potency is read from the fitted curve at half-maximal effect. As to activity change, negative = cytotoxicity: series mostly up to about 77 µM; % is scaled to controls: 0 for no effect and ±100 for the full control effect. In short, it runs like this: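 Luminescence from CellTiter-Glo (30 min, RT) measured viability in the same wells as the beta-lactamase reporter readout. Cells: GeneBLAzer RXR-alpha HEK 293T, 2% charcoal-stripped FBS. Compound exposure 16 hr, 37 C.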
On the technique in general: qHTS replaces the single test concentration by a dilution series.

Assay [4] can be described thus: qHTS assay to identify small molecule antagonists of the retinoid acid receptor (RAR) signaling pathway - cell viability counter screen (AID 1159551). Also: nearly all actives have a fitted effect of over 35% in size. Also: potency is read from the fitted curve at half-maximal effect. The method in brief:
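Seed C3RL4 cells; next day add compound, then retinol to 1 uM final; incubate 6 h at 37 C; add CellTiter-Glo; read luminescence after 30 min at RT.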

A short description of assay [5]: qHTS assay to identify small molecule antagonists of the retinoic acid receptor (RAR) signaling pathway (AID 1159552; also: nearly all actives have a fitted effect of over 50% in size; also: potency is read from the fitted curve at half-maximal effect). The method in brief: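 Luminescence from a RARE luciferase reporter in C3RL4 cells served as read-out. Cells received compounds together with 1 uM final retinol and incubated 6 hr at 37 C before detection reagent was added for 30 min at room temperature.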

Assay [6] is described as follows: qHTS assay to identify small molecule antagonists of the estrogen related receptor (ERR) signaling pathway - cell viability counter screen (AID 1224818).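 Also: series mostly up to about 46 µM; viability measured after 17.5 h of compound exposure; % is scaled to controls: 0 for no effect and ±100 for the full control effect.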 In short, it runs like this:
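In the same ERR cell assay, compound-treated wells (17.5 h, 37 C) were multiplexed with a fluorogenic viability reagent, CellTiter-Fluor, read after 30 min to flag cytotoxic substances.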

Assay [7] is described as follows: qHTS assay to identify small molecule antagonists of the estrogen related receptor signaling pathway with the pleiotropic PPARgamma coactivator (PGC) cell viability counter screen (AID 1224822; also: potency is read from the fitted curve at half-maximal effect). The method in brief:
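Compounds in DMSO, with positive and negative controls, were applied to PGC/ERR cells (2,000/well) and left 17.5 h at 37 C before CellTiter-Fluor detection.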

Assay [8] is described as follows: qHTS assay to identify small molecule antagonists of the estrogen related receptor (ERR) signaling pathway from Tox21 library - cell viability counter screen (AID 1224834). Also: nearly all actives have a fitted effect of over 30% in size. Also: potency is read from the fitted curve at half-maximal effect. In short, it runs like this:
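CellTiter-Fluor fluorescence measured; ERR cells; 17.5 h compound incubation at 37 C; 30 min reagent step.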

Assay [9] deals with Luciferin 4-monooxygenase (Photinus pyralis) (UniProt P08659). Description: qHTS assay to identify small molecule inhibitors of firefly luciferase (AID 1224835). Also: nearly all actives have a fitted effect of over 25% in size. Also: potency is read from the fitted curve at half-maximal effect. In short, it runs like this:
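Quantitative HTS format; KM concentrations of both substrates. Purified P. pyralis FLuc activity quantified from luminescence images.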

A short description of assay [10]: qHTS assay to identify small molecule agonists of the constitutive androstane receptor (CAR) signaling pathway - cell viability counter screen (AID 1224836). Also: nearly all actives have a fitted effect of over 45% in size. Also: potency is read from the fitted curve at half-maximal effect. In short, it runs like this: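 Viability read-out: CellTiter-Fluor fluorescence after 23 h compound exposure at 37 C/5% CO2 in double-stable HepG2-CYP2B6-hCAR cells, with PK11195 present at 0.75 uM final; compounds tested in 15-point titration.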

Assay [11] is described as follows: qHTS assay to identify small molecule antagonists of the constitutive androstane receptor (CAR) signaling pathway - cell viability counter screen (AID 1224837). Also: nearly all actives have a fitted effect of over 45% in size. Also: potency is read from the fitted curve at half-maximal effect. In short, it runs like this: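 Using CellTiter-Fluor, viability is scored in HepG2 cells stably carrying hCAR and a 2.2kb CYP2B6 reporter after 23 hr compound exposure across 15 concentrations, with CITCO present at 50 nM.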

Assay [12] deals with Retinoic acid receptor RXR-alpha (Homo sapiens) (UniProt P19793). Description: qHTS assay to identify small molecule agonists of the RXR signaling pathway (AID 1159527; calls by dose curve; also: % is scaled to controls: 0 for no effect and ±100 for the full control effect; nearly all actives have a fitted effect of over 35% in size). In short, it runs like this: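 Agonist mode; 9-cis retinoic acid positive control. HEK 293T UAS-bla reporter cells, 2% charcoal-stripped FBS, 16 hr compound exposure at 37 C/5% CO2. LiveBLAzer B/G FRET substrate 2 hr RT; ex 405, em 460/530 nm.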

Assay [13] can be described thus: qHTS assay to identify small molecule agonists of the retinoic acid receptor (RAR) signaling pathway (AID 1159553). Also: % is scaled to controls: 0 for no effect and ±100 for the full control effect. In short, it runs like this:
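Activation of retinol signaling was monitored via a RARE luciferase reporter in C3RL4 cells. After 6 hr compound treatment at 37 C, detection reagent was added for 30 min at room temperature before luminescence reading.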

Assay [14] deals with Nuclear receptor subfamily 1 group I member 3 (Homo sapiens) (UniProt Q14994). Description: qHTS assay to identify small molecule agonists of the constitutive androstane receptor (CAR) signaling pathway (AID 1224839). Also: series mostly up to about 92 µM; % is scaled to controls: 0 for no effect and ±100 for the full control effect; nearly all actives have a fitted effect of over 15% in size. In short, it runs like this: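 Luminescence read-out (ONE-Glo, 30 min, room temperature) from double-stable HepG2-CYP2B6-hCAR cells exposed 24 h to 15-point compound series in presence of 0.75 uM PK11195 final.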

The target is the same in assay [15]. The assay can be described thus: qHTS assay to identify small molecule antagonists of the constitutive androstane receptor (CAR) signaling pathway (AID 1224838).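 Also: HepG2 cells stably expressing hCAR with CYP2B6 luciferase reporter stimulated by CITCO; nearly all actives have a fitted effect of over 40% in size.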 Also: potency is read from the fitted curve at half-maximal effect. The method in brief:
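Reporter luminescence was quantified after 24 h exposure of hCAR/CYP2B6-2.2kb double-stable HepG2 cells to compounds at 15 concentrations in the presence of 50 nM CITCO final.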

Sequence of Luciferin 4-monooxygenase (Photinus pyralis) (P08659 whole entry, looked up): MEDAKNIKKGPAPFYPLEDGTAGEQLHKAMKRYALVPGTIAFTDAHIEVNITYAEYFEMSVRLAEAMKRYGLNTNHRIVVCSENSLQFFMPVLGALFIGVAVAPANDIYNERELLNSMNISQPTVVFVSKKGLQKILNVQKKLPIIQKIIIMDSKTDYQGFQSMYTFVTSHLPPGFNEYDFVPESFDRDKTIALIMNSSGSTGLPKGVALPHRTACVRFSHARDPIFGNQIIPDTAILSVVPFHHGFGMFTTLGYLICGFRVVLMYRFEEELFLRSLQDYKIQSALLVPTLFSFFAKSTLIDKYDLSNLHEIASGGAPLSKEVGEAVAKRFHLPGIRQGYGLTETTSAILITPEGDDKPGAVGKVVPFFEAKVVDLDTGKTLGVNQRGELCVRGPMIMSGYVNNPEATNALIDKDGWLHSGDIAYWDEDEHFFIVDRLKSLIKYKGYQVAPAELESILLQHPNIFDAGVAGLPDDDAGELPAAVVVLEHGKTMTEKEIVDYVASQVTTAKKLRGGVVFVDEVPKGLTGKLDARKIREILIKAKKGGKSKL
Sequence of Nuclear receptor subfamily 1 group I member 3 (Homo sapiens) (Q14994 whole entry, looked up): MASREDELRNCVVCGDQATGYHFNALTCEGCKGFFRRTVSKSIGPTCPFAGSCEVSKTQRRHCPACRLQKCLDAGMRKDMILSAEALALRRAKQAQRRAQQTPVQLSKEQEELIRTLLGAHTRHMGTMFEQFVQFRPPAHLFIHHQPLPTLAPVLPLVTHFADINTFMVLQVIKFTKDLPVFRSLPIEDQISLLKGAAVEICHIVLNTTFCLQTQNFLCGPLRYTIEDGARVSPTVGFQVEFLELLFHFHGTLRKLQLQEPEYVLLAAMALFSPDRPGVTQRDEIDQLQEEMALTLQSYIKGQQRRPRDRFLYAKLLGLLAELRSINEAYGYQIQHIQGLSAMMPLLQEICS
Sequence of Retinoic acid receptor RXR-alpha (Homo sapiens) (P19793 whole entry, looked up): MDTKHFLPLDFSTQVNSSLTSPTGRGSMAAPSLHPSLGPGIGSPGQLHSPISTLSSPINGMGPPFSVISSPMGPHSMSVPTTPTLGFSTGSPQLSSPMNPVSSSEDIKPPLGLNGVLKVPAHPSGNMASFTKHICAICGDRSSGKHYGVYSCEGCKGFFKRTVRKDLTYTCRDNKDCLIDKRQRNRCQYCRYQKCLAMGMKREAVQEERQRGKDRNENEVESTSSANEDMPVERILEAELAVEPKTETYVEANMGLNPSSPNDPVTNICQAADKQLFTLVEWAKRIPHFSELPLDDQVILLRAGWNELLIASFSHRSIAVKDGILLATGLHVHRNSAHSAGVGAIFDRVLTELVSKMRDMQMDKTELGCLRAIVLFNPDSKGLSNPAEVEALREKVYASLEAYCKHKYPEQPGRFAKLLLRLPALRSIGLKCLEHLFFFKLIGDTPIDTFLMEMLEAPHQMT

Consider `Cn1c(=O)[nH]c2ncn(C)c2c1=O`, for which the Potency result in assay [1], in assay [2], in assay [3], in [4], in [5] and in assay [6] was “inactive” in each case. The Potency entry in assay [7], in [8], in assay [9], in assay [10] and in assay [11] was “inactive” each time.

Take `NC(=O)C1CO1` (stereo not given): the Potency entry in [1], in assay [12], in [4], in [5], in assay [8] and in assay [9] was “inactive” throughout. For the same compound, the Potency result in assay [10] and in [11] was “inactive” throughout.

With `NCc1cccc(C2CCN(C(=O)c3ccc(C#Cc4ccccc4F)o3)CC2)c1`, the Potency was 54.9 µM (active) in assay [1]; 13.8 µM (active) in assay [3]; 68.6 µM (active) in assay [4]; 54.5 µM (active) in assay [5]; 68.6 µM (active) in [8]; 68.6 µM (active) in [11]. For the same compound, the Potency result in assay [13], in assay [9] and in assay [14] was “inactive” each time.

As for `COc1cc([C@@H]2c3cc4c(cc3[C@@H](O[C@@H]3O[C@@H]5CO[C@@H](C)O[C@H]5[C@H](O)[C@H]3O)[C@H]3COC(=O)[C@H]23)OCO4)cc(OC)c1O`, the Potency entry in assay [4], in assay [9], in assay [10] and in assay [11] was “inactive” each time. Besides, the Potency in assay [5] was 67.8 µM (active).

In the case of `CC(=O)[C@]1(O)Cc2c(O)c3c(c(O)c2[C@@H](O[C@H]2C[C@H](N)[C@H](O)[C@H](C)O2)C1)C(=O)c1ccccc1C3=O`, the Potency entry in assay [1], in [3], in assay [6] and in assay [14] was “inactive” in each case. Further, the Potency in [5] was 0.298 µM (active); in assay [8] it was 1.06 µM (active); in assay [10], 2.66 µM (active); in assay [11], 2.11 µM (active); in [15], 0.237 µM (active).

Consider `CCCCCCCCCC[N+](C)(CCCCCCCCCC)CCC[Si](OC)(OC)OC`, for which the Potency was 21.9 µM (active) in assay [3], 30.6 µM (active) in assay [4], 61.1 µM (active) in assay [5] and 79.6 µM (active) in [9]. Also, the Potency entry in assay [10], in assay [11], in [15] and in assay [14] was “inactive” each time.

On to `CSC(=N)N`, for which the Potency result in [6] was “inactive”.

On to `Clc1nc(C(Cl)(Cl)Cl)c(Cl)c(Cl)c1Cl`, for which the Potency result in [1], in assay [9], in assay [11] and in assay [14] was “inactive” throughout. In addition, the figures for the Potency in assay [3] and in [15] were 43.6 µM (active) and 54.5 µM (active), respectively.

For the compound `COc1cc2ncnc(Nc3cccc(Cl)c3)c2cc1OC`, the viability change, negative = cytotoxic in assay [1] was -9.86% [at 15.8 µM]; in assay [8], -12.2% [at 19 µM]; in assay [10] it was -10.2% [at 19 µM]. In addition, the activity change, negative = cytotoxicity in [3] is -0.839% [at 15.8 µM]; in assay [4], 0.617% [at 19 µM]; in assay [11], -20.1% [at 19 µM]. Moreover, the Potency entry in assay [6] and in assay [7] was “inactive” in each case. Also, in assay [9], the activity change, negative = inhibition was -1.79% [at 23.6 µM].

Turning to `O=C1OC2(c3ccccc31)c1ccc(O)c(Br)c1Oc1c2ccc(O)c1Br`, the Potency entry in assay [1], in assay [3], in assay [4], in assay [5], in [11] and in [15] was “inactive” throughout. In addition, the Potency entry in [14] was “inactive”. Further, the Potency in assay [9] was 35.6 µM (active).

With `CN1CCN(CCCN2c3ccccc3Sc3ccc(Cl)cc32)CC1`, the Potency entry in assay [1], in assay [4], in assay [9], in assay [10], in [15] and in assay [14] was “inactive” each time. Moreover, the Potency in [3] was 9.52 µM (active); in [5] it was 26.6 µM (active); in [7] it was 27.6 µM (active); in assay [8] it was 29.8 µM (active).

Take `O=C(CCCCCCCCc1cccnc1)N1CCC(C=C(c2ccccc2)c2ccccc2)CC1`: the Potency result in assay [1], in [4], in assay [5], in assay [13] and in [9] was “inactive” throughout. In addition, the Potency in [8] is 54.5 µM (active).
